According to PubChem BioAssay AID686979 (National Center for Advancing Translational Sciences (NCATS), 2013):
Among all 420,000 compounds or so, about 50,000 (12%) were called active. Another 26% or so got no clear call; they are omitted. The call rests on the fitted dose curve; in most records, active means well fitted inhibition curve with a large enough effect; inconclusive means small, poorly fitted or top-dose-only effect; inactive means flat fitted curve, though single readings scatter. What follows is part of a selection rich in actives, with near analogues and random picks from the rest. A call without a number means that no potency is given here.

Test: qHTS for Inhibitors of human tyrosyl-DNA phosphodiesterase 1 (TDP1): qHTS in cells in presence of CPT; further: nearly all actives have a fitted effect of over 55% in size
Settings: chicken DT40 Tdp1-/-;hTDP1 cells + 20 nM CPT, ATP luminescence, 48 h; series mostly up to 46.2 µM
Summary of the method: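 Chicken DT40 Tdp1-/- cells complemented with human TDP1, 400 cells/well, exposed to compounds plus 20 nM camptothecin for at least 48 h at 37 C; viability read as ATP content by CellTiter-Glo luminescence.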
Potency means the concentration at half of the fitted maximal effect.

Row | Structure (SMILES) | Potency
1 | CC(C)c1nc(SCC(=O)Nc2cccc(C(=O)O)c2)c2c3c(sc2n1)CCCC3 | inactive
2 | CC(C)Sc1nc(N)nc2c1ncn2C1OC(CO)C(O)C1O (configuration not stated) | inactive
3 | Cc1ccc(OCCn2c(CNc3ccccc3C)nc3ccccc32)cc1 | 23.1 µM (active)
4 | O=C(Cn1c(-c2cncs2)nc2ccccc21)NC1CCCC1 | inactive
5 | CCc1nnc(NC(=O)CSCc2cc(=O)n3cc(C)sc3n2)s1 | inactive
6 | Cc1ccc(CN(C(=O)c2ccccc2[N+](=O)[O-])c2ccccn2)cc1 | 11.6 µM (active)
7 | Cc1nnc(N2CCCC(C(=O)NCCN(C)C)C2)c2nn(-c3ccccc3)c(C)c12 (configuration not stated) | inactive
8 | Cc1ccc(/C=C/C(=O)Nc2ccc([N+](=O)[O-])c(NC(=O)/C=C/c3ccc(C)o3)c2)o1 | 11.6 µM (active)
9 | Cc1ccc(S(=O)(=O)CCC(=O)OCC(=O)NCCc2ccc(S(N)(=O)=O)cc2)cc1 | inactive
10 | CNC(=O)c1ccc(NC(=O)c2cccc(C(F)(F)F)c2)cc1 | inactive
11 | O=C(CC1CCCCC1)NCc1ccco1 | inactive
12 | Cc1ccn2c(=O)c(C(=O)NCCC3=CCCCC3)c(O)nc2c1 | 23.1 µM (active)
13 | CCOC(=O)C1=CN(Cc2ccc(Br)cc2)S(=O)(=O)NC1C (configuration not stated) | inactive
14 | O=C(NC1CCCC1)C1c2ccccc2OCC(=O)N1CC(F)(F)F (configuration not stated) | inactive
15 | COc1ccc(CNC(=O)c2cc3c(=O)[nH]c4ccc(C)cc4c3s2)c(OC)c1 | 16.4 µM (active)
16 | CCOc1cc(C(=O)Nc2ccc(S(=O)(=O)Nc3cnc4ccccc4n3)cc2)cc(OCC)c1OCC | inactive
17 | COc1ccc(OC)c(C(=O)c2ccc(C(=O)O)cc2)c1 | inactive
18 | CCOC(=O)C1(CCOC)CCN(Cc2cc3ccccc3s2)CC1 | 18.4 µM (active)
19 | CC1CCCCC1NC(=O)COC(=O)Cc1ccc(Cl)cc1 (configuration not stated) | inactive
20 | COc1cc2c(cc1OC)CN(C(C)C(=O)Nc1cccc(S(=O)(=O)N3CCOCC3)c1)CC2 (configuration not stated) | inactive
21 | Cc1ccc(CNC(=O)Cc2cn(C)c3ccccc23)cc1 | inactive
22 | OC(CNCc1ccc2c(c1)OCO2)COc1ccccc1 (configuration not stated) | inactive
23 | CC1=C(C(=O)N2CCOCC2)CC(CC(=O)NCc2cccs2)C(=O)N1CCCN1CCCC1=O (configuration not stated) | inactive
24 | COc1cccc(Cn2c(SCc3ccc(C(=O)N4CCC(C)CC4)cc3)nc3ccncc32)c1 | 11.6 µM (active)
25 | COc1cc(NC(=O)c2cccs2)ccc1NC(=O)c1ccccc1Cl | inactive
26 | Cc1ccc(NC(=O)C(CC(=O)O)C2CCCO2)c(C)c1 (configuration not stated) | inactive

Row | Structure (SMILES) | Potency
27 | O=S1(=O)CC(N2CCN(Cc3ccccc3F)CC2)CN1Cc1cn(Cc2ccccc2)nn1 (configuration not stated) | inactive
28 | CC1(C)N=C(N)NC(Nc2ccc(Cl)cc2)=N1 | inactive
29 | COc1ccccc1CN1CC(C(=O)NCCc2cn[nH]c2)CCC1=O (configuration not stated) | inactive
30 | COc1ccc(-n2nc3c(N4CCC(C(=O)NCc5ccccc5)CC4)nnc(C)c3c2C)cc1 | inactive
31 | CCOCCn1ccc2c(OCC(=O)NCc3ccc(C)cc3)cccc2c1=O | inactive
32 | COc1ccc(Oc2cn[nH]c2-c2ccc(OC)cc2O)cc1 | 25.9 µM (active)
33 | O=C(Nc1cccc(-c2nc3ccccc3[nH]2)c1)c1ccc(C(=O)Nc2cccc(-c3nc4ccccc4[nH]3)c2)cc1 | 18.4 µM (active)
34 | CCc1ccc(CN2C(=O)c3ccccc3C2C(=O)NCC2CCCO2)cc1 (configuration not stated) | inactive
35 | O=C(CNCc1ccc(Cl)cc1)Nc1cccc(C(=O)O)c1 | inactive
36 | O=C(Cn1ncc2c3ccccc3n(Cc3ccccc3)c2c1=O)NCc1ccccn1 | inactive
37 | COc1cc(C2NC(=O)NC(c3ccccc3)=C2C(C)=O)c(Br)cc1OCC(N)=O (configuration not stated) | inactive
38 | O=C(O)C1CCCCC1C(=O)N1CCN(S(=O)(=O)c2ccc(F)cc2)CC1 (configuration not stated) | inactive
39 | CCOC(=O)COn1c(=O)c(-c2ccc(OCC)cc2)[n+]([O-])c2ccccc21 | inactive
40 | Cc1c(C)n2c(SCC(=O)NC3CCCC3)nnc2[nH]c1=O | inactive
41 | CS(=O)(=O)N1CCN=C1SCc1ccc(F)cc1 | inactive
42 | O=C(Cc1nc2ccccc2[nH]c1=O)c1ccc(Cl)cc1 | inactive
43 | CCCn1c(=S)[nH]c2ccc(C(F)(F)F)cc21 | inactive
44 | COc1ccccc1-c1cc(C(=O)N2CCCCC2)no1 | inactive
45 | O=C(CCC(=O)N/N=C/c1ccc(Br)o1)N/N=C/c1ccc(Br)o1 | inactive
46 | O=C(COc1ccccc1)Nc1ccc(F)cc1 | inactive
47 | CCCCn1nc(C(=O)OCC(=O)Nc2sccc2C(N)=O)c2ccccc2c1=O | inactive
48 | CCN(CC)S(=O)(=O)c1ccc(N(C)Cc2cccc(OC)c2OC)nc1 | 23.1 µM (active)
49 | COc1ccccc1CNC(=O)CCCn1c(=O)c2ccccc2n(CC(=O)Nc2ccc(C)cc2Cl)c1=O | 14.6 µM (active)
50 | O=c1c2ccccc2ncn1CCc1ccncc1 | inactive
51 | FC(F)(F)c1cccc(Nc2ncnc3ccccc23)c1 | 11.6 µM (active)
52 | COC(=O)c1sc(C(F)(F)F)c(-c2ccccc2)c1S(=O)(=O)N(C)C | inactive

Row | Structure (SMILES) | Potency
53 | COc1ccc2nc(SCC(=O)Nc3c(C)cc(C)cc3C)[nH]c2c1 | inactive
54 | CCCCN(CC)CCCNC(=O)CS(=O)(=O)Cc1nc(-c2cccc(OC)c2)oc1C | inactive
55 | COC(=O)c1cc(NC(=O)CCS(=O)(=O)c2cc(Br)cc3c2N(C(=O)C2CC2)CC3)cc(C(=O)OC)c1 | inactive
56 | CCOC(=O)CC1C(=O)NCCN1c1nc2c(C)cccn2c(=O)c1/C=C1\SC(=S)N(C(C)CC)C1=O (configuration not stated) | 16.4 µM (active)
57 | Cc1cccc(NC(=S)N(CCN(C)C)C(C)c2ccco2)c1 (configuration not stated) | inactive
58 | CC(=O)N1c2ccc(S(=O)(=O)N3CCC(C(=O)NCc4ccc(F)cc4)CC3)cc2CC1C (configuration not stated) | inactive
59 | C=CCN1CCN(C(=O)CCCc2ccccc2)CC1 | inactive
60 | COc1ccccc1C1=CC(=O)CCC1 | inactive
61 | O=C(CN1CCN(c2ccccn2)CC1)Nc1ccc(Br)cc1 | inactive
62 | O=C1c2ccccc2C(=O)C1c1ccccc1F | inactive
63 | CCOC(=O)C1CCN(c2ncnc3c2c(-c2ccccc2)cn3-c2cccc(C)c2)CC1 | 18.4 µM (active)
64 | O=C(CCC(=O)NNc1nc2ccccc2c2nc(-c3ccccc3)nn12)NCCCN1CCCC1=O | inactive
65 | CC1CCN(C(=O)/C(=C\c2ccccc2F)NC(=O)c2ccccc2)CC1 | inactive
66 | CC(C)CN(C(=O)CSc1nncn1C)C1CCS(=O)(=O)C1 (configuration not stated) | inactive
67 | COc1cccc(NC(=S)NCc2ccco2)c1 | inactive
68 | Cc1noc(C)c1C(=O)N1CCC1(C)C(=O)NS(=O)(=O)c1ccc(C#N)cc1 (configuration not stated) | inactive
69 | N#Cc1c(-c2ccccc2)c(-c2ccccc2)n[nH]c1=O | inactive
70 | CCOC(=O)c1c(C)oc2nc(C)nc(N3CCN(c4ccc(OC)cc4)CC3)c12 | 7.31 µM (active)
71 | COc1ccc(Cl)cc1NC(=O)COc1ccc2c(c1)OCO2 | inactive
72 | CCOc1ccccc1/C=N/NC(=O)CNC(=O)COc1ccccc1 | inactive
73 | C=C1CCN([C@H](C(=O)NCc2cc(OC)c(OC)c(OC)c2)C(C)C)S(=O)(=O)c2ccccc21 | inactive
74 | O=C(CN1C(=O)C2C3CCC(C3)C2C1=O)Oc1ccc2ccccc2c1 (configuration not stated) | inactive
75 | CC(C)[C@H](CO)Nc1nc(Nc2cc(N)cc(Cl)c2)c2ncn(C(C)C)c2n1 | 4.73 µM (active)
76 | O=C(Nc1cccnc1Cl)c1cc(-c2cccc(Cl)c2)on1 | inactive
77 | O=S1(=O)CCN(C2CCCCCCCCCCC2)CC1 | 20.6 µM (active)
78 | N/C(=N\OC(=O)CCn1cccc(C(F)(F)F)c1=O)c1ccc(OC(F)(F)F)cc1 | inactive

Row | Structure (SMILES) | Potency
79 | Cc1ccc(NS(=O)(=O)c2c(C)[nH]c(C)c2C(=O)N2CCCCC2)c(C)c1 | inactive
80 | c1ccc(-n2nnnc2N2CCOCC2)cc1 | inactive
81 | CCCCNC(=O)C(C)N(CCN(C)C)C(=O)CCCN1C(=O)NC(c2ccc(Cl)cc2)C(C(=O)OCc2ccccc2)=C1C (configuration not stated) | 20.6 µM (active)
82 | CCOc1ccc(OCC(=O)OC(C)C(=O)NC2CCCCC2C)cc1 (configuration not stated) | inactive
83 | Cc1ccc(N(C)C(=O)C2CCN(S(=O)(=O)c3ccc4c(c3)CCCN4C(=O)C3CCC3)CC2)cc1 | 23.1 µM (active)
84 | CC(=O)c1c(C)oc2ccc(NS(=O)(=O)c3ccccc3)cc12 | inactive
85 | CCN1CCN(C(C(=O)NC2CCCC2)c2cc3c(cc2[N+](=O)[O-])OCO3)CC1 (configuration not stated) | inactive
86 | COc1ccccc1CNC(=O)COC(=O)c1sc(C)nc1C | inactive
87 | COc1ccc(-c2cn(-c3ccc(C)cc3)c(=O)n2CC(=O)Nc2ccc(OC)c(OC)c2)cc1 | inactive
88 | O=C(Cc1cc(=O)[nH][nH]1)N/N=C/c1ccccc1[N+](=O)[O-] | inactive
89 | Cc1ccc(S(=O)(=O)N(C)C)cc1NC(=O)C1Cc2ccccc2CN1C(=O)c1ccco1 (configuration not stated) | inactive
90 | CCc1ccc(S(=O)(=O)Nc2ccc(C)c(NS(C)(=O)=O)c2)cc1 | inactive
91 | CC(C)c1cc(NCc2ccccn2)n2c(nc3ccccc32)c1C#N | 5.8 µM (active)
92 | CN(C(=O)COC(=O)Cc1ccccc1[N+](=O)[O-])C1CCS(=O)(=O)C1 (configuration not stated) | inactive
93 | CNC1(c2nnnn2-c2c(C)cccc2C)CCOC(C)(C)C1 (configuration not stated) | inactive
94 | COC(=O)c1ccc(-c2c(-c3ccccc3)ncc3cc(OC)c(OC)cc23)cc1 | 20.6 µM (active)
95 | CCn1c(CC(=O)Nc2ccccc2)nnc1SCC(=O)N1CCOCC1 | inactive
96 | O=C1CCc2cc(S(=O)(=O)Nc3ccc(C(F)(F)F)cc3)cc3c2N1CC3 | inactive
97 | CC(C)NC(=O)NNc1c(Cl)cncc1Cl | inactive
98 | C[C@H](NC(=O)c1nc[nH]c1C(=O)NCC(=O)OC(C)(C)C)c1ccccc1 | inactive
99 | COc1ccc(NC(=O)CN(C)C(=O)c2cc(C)oc2C)cc1 | inactive
100 | O=C(NCc1ccccc1)[C@H]1C[C@@H]1[C@H](NP(=O)(c1ccccc1)c1ccccc1)c1ccccc1 | 18.4 µM (active)
101 | Clc1ccc(CN2CCCCCC2)cc1Cl | inactive
102 | Cc1ccc(OCC(=O)Nc2ccc(N3CCN(C(=O)c4ccco4)CC3)cc2)c(C)c1 | 16.4 µM (active)
